Rows were chosen to be rich in hits. Some 17% of all compounds tested hit in one or more screens of this group.
HT1080NT lethal: qHTS for induction of synthetic lethality in tumor cells producing 2HG: qHTS for the HT-1080-NT fibrosarcoma cell line; Potency, µM (titrated, usually from 46.1 µM), for the others: at the highest dose activity, negative = less viability, hits mostly cytotoxic; HT-1080-NT fibrosarcoma viability, CellTiter-Glo ATP luminescence, 48 h; AID 686970, 2013; 360,000 tested, 1.6% active;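 further: NT is the 2HG producing partner of a matched IDH1 knockdown line; 0% = DMSO-treated cells and -100% = media-only wells without cells; nearly all actives have a fitted effect of over 55% in size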
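Toxicity toward the 2HG-producing NT line was scored as %Activity, normalised to DMSO and no-cell wells, from CellTiter-Glo luminescence after 48 hours' treatment.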
DT40 TDP1 no CPT: qHTS for Inhibitors of human tyrosyl-DNA phosphodiesterase 1 (TDP1): qHTS in cells in absence of CPT; DT40 Tdp1-/- hTDP1 cells, no CPT, ATP luminescence, 48 h; AID 686978, 2013; Potency, µM (top dose mostly 46.2 µM), for the others: at the highest dose activity change, negative = growth inhibition, hits mostly inhibitors; 420,000 tested, 15% active; further: on the % scale 0 is the no-effect control and ±100 the full control effect; nearly all actives have a fitted effect of over 55% in size
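DT40 Tdp1-/-;hTDP1 cells, no CPT (DMSO vehicle only), 400 cells/well; compounds pin-transferred; ≥48 hr, 37 °C; CellTiter-Glo 30 min RT dark, luminescence read.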
TGFb inhibitor: qHTS for Inhibitors of TGF-b; AID 588855, 2011; HepG2 CAGA-GFP TGF-b/SMAD3 reporter, GFP fluorescence, 18 h; TGF-beta stimulated, 500 pg/mL final; Potency, µM (top dose mostly 46.1 µM), inactives show at the top dose activity, negative = inhibition, most hits filed as inhibitors; 410,000 tested, 1.2% active; further: on the % scale 0 is the no-effect control and ±100 the full control effect; nearly all actives have a fitted effect of over 65% in size
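GFP signal (ex488/em500-530) from TGF-beta-stimulated HEPG2 CAGA-GFP cells, 500 pg/mL final, 18 h at 37 degrees C in DMEM plus 1% FBS, normalized to unstimulated and DMSO-stimulated controls.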
TDP1 cell CPT: qHTS for Inhibitors of human tyrosyl-DNA phosphodiesterase 1 (TDP1): qHTS in cells in presence of CPT. AID 686979, 2013. Potency, µM (doses to about 46.2 µM), for inactives: top-dose activity change, negative = growth inhibition, usual class: inhibitors. chicken DT40 Tdp1-/-;hTDP1 cells + 20 nM CPT, ATP luminescence, 48 h. 420,000 tested, 12% active; further: on the % scale 0 is the no-effect control and ±100 the full control effect; nearly all actives have a fitted effect of over 55% in size
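Chicken DT40 Tdp1-/- cells stably complemented with human TDP1 were seeded at 400 cells/well in medium containing 20 nM camptothecin, exposed to pin-transferred compounds, and grown at 37 °C for at least 48 hr. Viability was read as ATP luminescence.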
HT1080 IDH1KD tx: qHTS for induction of synthetic lethality in tumor cells producing 2HG: qHTS for the HT-1080-IDH1KD cell line; HT-1080 IDH1 knockdown viability, ATP luminescence, 48 h; Potency, µM (top dose mostly 46.1 µM), for inactives: at the highest dose activity, negative = toxicity, usual class: cytotoxic; 360,000 tested, 2% active;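 further: 0% = DMSO wells and -100% = cell-free medium wells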
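Using the IDH1-knockdown HT-1080 line run in the same batch and compound series as the NT line, viability after 48 h at 37 °C was determined by CellTiter-Glo luminescence and expressed as % activity.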
HepG2 viability: qHTS for Inhibitors of TGF-b: Cytotox Counterscreen; HepG2 CAGA-GFP viability, ATP luminescence, 18 h; Potency, µM (doses to about 46.1 µM), inactives show top-dose activity change, negative = cytotoxicity, hits mostly cytotoxic; 410,000 tested, 0.76% active; AID 588856, 2011
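CellTiter-Glo luminescence gave cytotoxicity after 18 hours at 37 degrees C. The cells were HepG2 CAGA-GFP in 1% FBS DMEM, stimulated with 500 pg/mL TGF-beta after compound addition. %Activity was normalised to no-cell wells (complete cell-killing) and DMSO (no toxicity), and curves were fitted and classified.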
Active calls of the source: *; [ ] = another dose, or the depositor's remark. The call rests on the fitted dose curve; in most records, active means well fitted curve in the direction sought with a large enough effect; inconclusive means small, poorly fitted or top-dose-only effect, or another doubt; inactive means no such curve, though single readings can be large; an effect the other way counts as inactive or inconclusive. Potency means the concentration at half of the fitted maximal effect.

How did Cc1ccc(Cn2c(=O)n(Cc3ccccc3)c(=O)c3oc4ccccc4c32)cc1 do in these assays?
DT40 TDP1 no CPT: 5%; TGFb inhibitor: 7%; TDP1 cell CPT: 15%; HepG2 viability: -5%

What do the screens show for `Cc1cc(Br)ccc1NC(=O)c1cn(C2CCCC2)c(=O)c2c1c1ccccc1n2C`?
DT40 TDP1 no CPT: inconclusive; TGFb inhibitor: inconclusive; TDP1 cell CPT: -27%; HepG2 viability: -2%

What do the screens show for `COc1ccc(C2=C(C=C(C#N)C#N)C(c3ccccc3C)c3ccccc3O2)cc1OC` (stereo not drawn)?
HT1080NT lethal: -5%; DT40 TDP1 no CPT: 21µM*; TGFb inhibitor: inconclusive; TDP1 cell CPT: inconclusive; HT1080 IDH1KD tx: -14%; HepG2 viability: 15%

What do the screens show for `O=C(NCC(=O)N1CCCC1)c1ccc(Cl)cc1`?
HT1080NT lethal: 2%; DT40 TDP1 no CPT: -2%; TGFb inhibitor: -6%; TDP1 cell CPT: -2%; HT1080 IDH1KD tx: 24%; HepG2 viability: -25%

Results for COc1ccccc1-c1cnc2c(c1)C(=O)N([C@@H](C)CO)C[C@@H](C)[C@H](CN(C)C(=O)c1cccnc1)O2 ?
HT1080NT lethal: 5%; DT40 TDP1 no CPT: 15%; TGFb inhibitor: -15%; TDP1 cell CPT: -6%; HT1080 IDH1KD tx: 6%; HepG2 viability: -35%

What do the screens show for `COCC(=O)N1CCCC(C(=O)c2ccc(Oc3ccccc3)cc2)C1` (stereo not drawn)?
HT1080NT lethal: -16%; DT40 TDP1 no CPT: 8.2µM*; TGFb inhibitor: inconclusive; TDP1 cell CPT: inconclusive; HT1080 IDH1KD tx: -1%; HepG2 viability: 5%

How did COc1ccc(NC(=O)COC(=O)c2ccccc2SCC(=O)N2CCCC2)cc1 do in these assays?
HT1080NT lethal: -5%; DT40 TDP1 no CPT: inconclusive; TGFb inhibitor: 2%; TDP1 cell CPT: inconclusive; HT1080 IDH1KD tx: -8%; HepG2 viability: -1%

Results for CCOC(=O)[C@]12CCC=C1N(CCC1=CCCCC1)C(=O)[C@H](CC(=O)N1CCCCC1)C2 ?
HT1080NT lethal: 12%; DT40 TDP1 no CPT: 13µM*; TDP1 cell CPT: 18µM*; HT1080 IDH1KD tx: 17%

Results for COc1cc(OC)cc(-c2cc3nc(C)c(CCC(=O)Nc4ccccc4OC)c(C)n3n2)c1 ?
DT40 TDP1 no CPT: 23µM*; TGFb inhibitor: inconclusive; TDP1 cell CPT: inconclusive; HepG2 viability: -34%

How did C=CCN1[C@@H](Cc2ccccc2)COCCS1(=O)=O do in these assays?
HT1080NT lethal: 4%; DT40 TDP1 no CPT: -24%; TGFb inhibitor: -12%; TDP1 cell CPT: -20%; HT1080 IDH1KD tx: 2%; HepG2 viability: 0%

What do the screens show for `O=C(Nc1ccnn1C1CCN(C2CCOCC2)CC1)c1cccc(F)c1`?
HT1080NT lethal: -2%; DT40 TDP1 no CPT: 20%; TGFb inhibitor: 9%; TDP1 cell CPT: 1%; HT1080 IDH1KD tx: 0%; HepG2 viability: 8%

What do the screens show for `CCOc1ccc(Cc2n[nH]c(=S)n2Cc2ccccc2)cc1`?
HT1080NT lethal: -4%; DT40 TDP1 no CPT: 16µM*; TGFb inhibitor: inconclusive; TDP1 cell CPT: inconclusive; HT1080 IDH1KD tx: -20%; HepG2 viability: -35%

What do the screens show for `C[C@@H]1CN([C@@H](C)CO)S(=O)(=O)c2ccc(Br)cc2O[C@H]1CN(C)C(=O)c1ccc2c(c1)OCO2`?
HT1080NT lethal: 8%; DT40 TDP1 no CPT: 23µM*; TGFb inhibitor: 2%; TDP1 cell CPT: 23µM*; HT1080 IDH1KD tx: 10%; HepG2 viability: -1%

What do the screens show for `CC1(C)CC(=O)C=C(c2ccc(-c3ccccc3)cc2)C1`?
HT1080NT lethal: 24%; DT40 TDP1 no CPT: -28%; TGFb inhibitor: inconclusive; TDP1 cell CPT: -19%; HT1080 IDH1KD tx: 29%; HepG2 viability: -13%

What do the screens show for `COc1ccccc1NC(=S)NC(=O)/C=C/c1ccco1`?
HT1080NT lethal: 9%; DT40 TDP1 no CPT: -22%; TGFb inhibitor: inconclusive; TDP1 cell CPT: -15%; HT1080 IDH1KD tx: 6%; HepG2 viability: -11%

How did COc1ccc2c(c1)[C@H]1[C@H](CO2)[C@H](c2ccccc2)[C@]2(C)C(=O)Nc3ccc(F)cc3C(=O)N12 do in these assays?
HT1080NT lethal: inconclusive; DT40 TDP1 no CPT: inconclusive; TGFb inhibitor: 2%; TDP1 cell CPT: inconclusive; HT1080 IDH1KD tx: inconclusive; HepG2 viability: -5%

What do the screens show for `COc1ccc2nc(N3CCCC(C(=O)NCCc4ccc(OC)c(OC)c4)C3)sc2c1` (stereo not drawn)?
HT1080NT lethal: -23%; DT40 TDP1 no CPT: 13µM*; TGFb inhibitor: -4%; TDP1 cell CPT: inconclusive; HT1080 IDH1KD tx: 11%; HepG2 viability: -3%

Results for Sc1oc(-c2ccccc2)cc1C=Nc1ccccc1 ?
HT1080NT lethal: 7.9µM*; DT40 TDP1 no CPT: 16µM*; TGFb inhibitor: inconclusive; TDP1 cell CPT: 5.8µM*; HT1080 IDH1KD tx: 11µM*; HepG2 viability: -3%

Results for Cc1nc2c(OCc3ccccc3)cccn2c1N(C)C(=O)C1CCCCC1 ?
HT1080NT lethal: 0%; DT40 TDP1 no CPT: inconclusive; TGFb inhibitor: 1%; TDP1 cell CPT: inconclusive; HT1080 IDH1KD tx: -9%; HepG2 viability: -8%

How did COc1ccccc1-n1c(O)c(C=NCc2ccccn2)c2ccccc2c1=O do in these assays?
HT1080NT lethal: 1%; DT40 TDP1 no CPT: -22%; TGFb inhibitor: -9%; TDP1 cell CPT: inconclusive; HT1080 IDH1KD tx: 4%; HepG2 viability: 9%

Results for COc1ccc(C(=O)N2CCC[C@@]3(CCN(c4ncccn4)C3)C2)cc1 ?
DT40 TDP1 no CPT: -8%; TDP1 cell CPT: 7%

What do the screens show for `CC1=CC2=NC(=O)/C(=C\c3ccc(-c4cccc(Cl)c4)o3)C(=N)N2O1`?
HT1080NT lethal: 10µM*; DT40 TDP1 no CPT: 2.6µM*; TGFb inhibitor: -15%; TDP1 cell CPT: 4.6µM*; HT1080 IDH1KD tx: 8.2µM*; HepG2 viability: -25%

Screens: PubChem, National Center for Advancing Translational Sciences (NCATS)
